# Reference: PubChem BioAssay (EPA / NIEHS)
# The source made the active and inactive calls. How the source made its calls: active means hit-call score of the fitted dose curve at least 0.9, where 1 is the maximum; inactive means score below 0.9.
# Test: APR_HepG2_CellCycleArrest_72hr: Apredica 72-hour HepG2 Assay for Cell Cycle Arrest (AID 2282914)
# Details: high-content imaging, actives raise or lower the signal
# Description: APR_HepG2_72hr is a cell-based, multiplexed-readout assay that uses HepG2, a human liver cell line, with measurements taken at 72 hours after chemical dosing in a 384-well plate.APR_HepG2_CellCycleArrest_72hr is one of 10 assay component(s) measured or calculated from the APR_HepG2_72hr assay. It is designed to make measurements of cell phenotype, a form of morphology reporter, as detected with fluorescence intensity signals by HCS Fluorescent Imaging technology.Data from the assay component APR_HepG2_CellCycleArrest_72hr was analyzed into 1 assay endpoint. This assay endpoint, APR_HepG2_CellCycleArrest_72hr, was analyzed with bidirectional fitting relative to DMSO as the negative control and baseline of activity. Using a type of morphology reporter, measures of all nuclear dna for gain or loss-of-signal activity can be used to understand the signaling at the pathway-level as they relate to the gene . Furthermore, this assay endpoint can be referred to as a primary readout, because this assay has produced multiple assay endpoints where this one serves a signaling function. To generalize the intended target to other relatable targets, this assay endpoint is annotated to the cell cycle intended target family, where the subfamily is arrest.
# Cells were treated with dimethyl sulfoxide (DMSO) as a solvent control at a final concentration of 0.5% v/v or with compounds in DMSO with a resulting final DMSO concentration of 0.5% v/v. Compound treatment was done at concentrations of 0.39, 0.78, 1.56, 3.12, 6.24, 12.5, 25, 50, 100, and 200 uM in duplicate on each plate. Cells were treated with compounds for 1, 24, or 72 hr. Carbonyl […] m-chloro-phenylhydrazone (CCCP) and taxol were used as positive controls for mitochondrial function and cytoskeletal stability, respectively; DMSO served as the negative control for this experiment. Cells were fixed by the direct addition of 50 uL formaldehyde in Hank's Balanced Salt Solution (HBSS) to a final concentration of 3.7%. After incubation in the fixation medium for 30 min at room temperature (293-298 K), cells were rinsed twice with HBSS and treated with cell permeabilization buffer (16 uL of 0.5% Triton X-100) for 10 min at room temperature (293-298 K) before labeling. For mitochondrial membrane potential and mitochondrial measurements, pre-fixed cells were incubated with 50 uL of MitoTracker Red CMXRos (Invitrogen) at a concentration of 250 nM for 30 min before fixation. In the remaining cases, post-fixed cells were labeled by incubation with a multiplexed mixture of primary antibodies in HBSS for 60 min at room temperature (293-298 K) to detect immunoreactivity of c-Jun (1:500), phospho-histone H3 (1:100), phospho-histone H2A.x (1:200), p53 (1:400), alpha-tubulin (1:200) and Hoechst 33342 (2 ug/mL). Cells were labeled for multiplexed imaging on two separate plates: a) Hoechst 33342, MitoTracker Red, phospho-histone H3, and alpha-tubulin, and b) Hoechst 33342, phospho-histone H2A.x, and c-Jun. A final rinse with HBSS (50 uL) was performed before analysis. The primary and secondary antibodies for the proteins were phospho-histone H3 (rabbit anti-phospho-histone H3 and FITC-donkey anti-rabbit IgG), phospho-histone H2A.x (mouse anti-phospho-histone H2A.x and FITC-donkey anti-mouse IgG), c-Jun (rabbit anti-phospho-c-Jun and Cy3-donkey anti-rabbit IgG), p53 (sheep anti-p53 and Cy5-donkey anti-sheep IgG), alpha-tubulin (mouse anti-alpha-tubulin and Cy5-donkey anti-mouse IgG). These antibodies are available as the CellCiphr HepG2 assay kit (Millipore).Digital images of each well were captured using a Cellomics ArrayScan VTI (Thermo Scientific Cellomics) (0.8 NA objective, 0.63x optical coupler, and XF-93 filter set) at 20x magnification. The images were acquired using the autofocus feature of the ArrayScan instrument, which entails the following steps. First, the camera focuses on channel 1 (Hoechst 33342), where nuclei are identified. Second, a Z offset of 1 um is used for capturing mitochondria (MitoTracker Red). […]
Compound,outcome,AC50
CN(C)CCO,inactive,–
C[C@]12CCC(=O)C=C1CC[C@@H]1[C@@H]2CC[C@]2(C)C(=O)CC[C@@H]12,inactive,–
Cc1ccc(O)c(C)c1,inactive,–
COc1ccc(O)c(C(C)(C)C)c1,inactive,–
c1cc2ccc3cccc4ccc(c1)c2c34,inactive,–
O=S(=O)(O)C(F)(F)C(F)(F)C(F)(F)C(F)(F)C(F)(F)C(F)(F)F,inactive,–
Cc1ccccc1[N+](=O)[O-],inactive,–
CCOC(=O)C(O)(c1ccc(Cl)cc1)c1ccc(Cl)cc1,–,44.7 µM (active)
O=S(=O)(O)C(F)(F)C(F)(F)C(F)(F)C(F)(F)F,inactive,–
C1CC2OC2CC1C1CO1 (stereo not given),inactive,–
Cc1ccccc1CO[C@@H]1C[C@@]2(C(C)C)CC[C@]1(C)O2,inactive,–
CCC(C)(c1ccc(O)cc1)c1ccc(O)cc1,inactive,–
CCCCCCCCCC[N+](C)(C)CCCCCCCCCC,–,48.2 µM (active)
Cc1cccc([N+](=O)[O-])c1,inactive,–
CCC(C)c1cc([N+](=O)[O-])cc([N+](=O)[O-])c1O (stereo not given),–,75.8 µM (active)
Cc1cc(O)ccc1Cl,inactive,–
Clc1ccc(C(c2ccccc2Cl)C(Cl)(Cl)Cl)cc1 (stereo not given),–,24.6 µM (active)
ClC1=C(Cl)[C@]2(Cl)[C@@H]3[C@@H](Cl)[C@H]4O[C@H]4[C@@H]3C1(Cl)C2(Cl)Cl,–,86.3 µM (active)
C[C@]12CCC(=O)C=C1CC[C@@H]1[C@@H]2CC[C@@]2(C)[C@H]1CC[C@]2(C)O,inactive,–
Cc1cc(-c2ccc(N)c(C)c2)ccc1N,–,66.7 µM (active)

Compound,outcome,AC50
COS(=O)(=O)OC,inactive,–
O=NN(c1ccccc1)c1ccccc1,inactive,–
Clc1ccc(Cl)cc1,inactive,–
CC(c1ccc(O)cc1)(c1ccc(O)cc1)c1ccc(O)cc1,inactive,–
CC1=C2C[C@H]3[C@@H](CC=C4C[C@@H](O)CC[C@@]43C)[C@@H]2CC[C@]12O[C@@H]1C[C@H](C)CN[C@H]1[C@H]2C,inactive,–
Oc1c(Cl)c(Cl)c(Cl)c(Cl)c1Cl,–,60.8 µM (active)
C=CC(N)=O,inactive,–
O=C(N[C@H]1CN2CCC1CC2)c1cc2ccoc2cn1,inactive,–
CCCCCCCCOC(=O)c1ccccc1C(=O)OCCCCCCCC,inactive,–
CN(C)c1nc(=O)n(C2CCCCC2)c(=O)n1C,inactive,–
CC(C)(c1ccccc1)c1ccc(O)cc1,inactive,–
CCOP(=S)(OCC)SCSC(C)(C)C,inactive,–
O=C(O)C(F)(F)C(F)(F)C(F)(F)C(F)(F)C(F)(F)F,inactive,–
Oc1ccc(C(c2ccc(O)cc2)(C(F)(F)F)C(F)(F)F)cc1,inactive,–
NS(=O)(=O)C(F)(F)C(F)(F)C(F)(F)C(F)(F)C(F)(F)C(F)(F)C(F)(F)C(F)(F)F,–,46.1 µM (active)
CC(C)(O)C(=O)Nc1ccc([N+](=O)[O-])c(C(F)(F)F)c1,inactive,–
O=C(NC(=O)c1c(F)cccc1F)Nc1cc(Cl)c(OC(F)(F)C(F)F)c(Cl)c1,inactive,–
O=C(NC(=O)c1cc(F)c(F)cc1Cl)Nc1cc(F)ccc1N1CCC(C(=O)O)CC1,inactive,–
CC#Cc1cc(C)nc(Nc2ccccc2)n1,–,96.1 µM (active)
CCCCCCCCCc1ccc(O)cc1,inactive,–
